Laboratory results from ChEMBL document CHEMBL1961873, “Compounds: GSK PKIS; Assays: Nanosyn kinase panel” (2012).

Key:
[1] = target: T1, Serine/threonine-protein kinase D2 (Homo sapiens) (UniProt Q9BZL6); conditions: at 1 µM;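 note: mean value of PRKD2 inhibition, from the GSK PKIS screening panel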
T1 sequence (whole entry): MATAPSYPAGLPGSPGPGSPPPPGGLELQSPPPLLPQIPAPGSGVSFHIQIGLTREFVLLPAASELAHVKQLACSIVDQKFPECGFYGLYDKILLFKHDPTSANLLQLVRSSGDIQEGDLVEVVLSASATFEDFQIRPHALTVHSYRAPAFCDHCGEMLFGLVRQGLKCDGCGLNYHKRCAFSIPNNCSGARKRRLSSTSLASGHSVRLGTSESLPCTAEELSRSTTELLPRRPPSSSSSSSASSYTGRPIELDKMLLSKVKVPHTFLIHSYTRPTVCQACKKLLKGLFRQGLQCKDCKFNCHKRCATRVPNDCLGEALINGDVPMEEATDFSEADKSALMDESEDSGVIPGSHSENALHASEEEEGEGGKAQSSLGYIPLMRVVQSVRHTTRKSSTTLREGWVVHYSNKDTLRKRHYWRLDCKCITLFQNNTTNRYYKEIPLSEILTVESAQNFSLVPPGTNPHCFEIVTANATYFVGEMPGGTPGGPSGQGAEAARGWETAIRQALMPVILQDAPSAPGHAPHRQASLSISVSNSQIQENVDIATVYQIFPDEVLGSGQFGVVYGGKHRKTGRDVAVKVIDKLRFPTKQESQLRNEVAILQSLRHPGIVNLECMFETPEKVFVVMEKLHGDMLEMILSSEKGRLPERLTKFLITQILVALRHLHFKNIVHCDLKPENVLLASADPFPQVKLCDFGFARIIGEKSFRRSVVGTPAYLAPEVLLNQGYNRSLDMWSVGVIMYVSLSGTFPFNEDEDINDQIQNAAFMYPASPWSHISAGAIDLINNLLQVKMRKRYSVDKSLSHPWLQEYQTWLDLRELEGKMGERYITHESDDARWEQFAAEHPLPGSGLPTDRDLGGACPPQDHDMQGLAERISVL

[2] = target: T2, Serine/threonine-protein kinase D3 (Homo sapiens) (UniProt O94806); conditions: at 0.1 µM
T2 sequence (whole entry): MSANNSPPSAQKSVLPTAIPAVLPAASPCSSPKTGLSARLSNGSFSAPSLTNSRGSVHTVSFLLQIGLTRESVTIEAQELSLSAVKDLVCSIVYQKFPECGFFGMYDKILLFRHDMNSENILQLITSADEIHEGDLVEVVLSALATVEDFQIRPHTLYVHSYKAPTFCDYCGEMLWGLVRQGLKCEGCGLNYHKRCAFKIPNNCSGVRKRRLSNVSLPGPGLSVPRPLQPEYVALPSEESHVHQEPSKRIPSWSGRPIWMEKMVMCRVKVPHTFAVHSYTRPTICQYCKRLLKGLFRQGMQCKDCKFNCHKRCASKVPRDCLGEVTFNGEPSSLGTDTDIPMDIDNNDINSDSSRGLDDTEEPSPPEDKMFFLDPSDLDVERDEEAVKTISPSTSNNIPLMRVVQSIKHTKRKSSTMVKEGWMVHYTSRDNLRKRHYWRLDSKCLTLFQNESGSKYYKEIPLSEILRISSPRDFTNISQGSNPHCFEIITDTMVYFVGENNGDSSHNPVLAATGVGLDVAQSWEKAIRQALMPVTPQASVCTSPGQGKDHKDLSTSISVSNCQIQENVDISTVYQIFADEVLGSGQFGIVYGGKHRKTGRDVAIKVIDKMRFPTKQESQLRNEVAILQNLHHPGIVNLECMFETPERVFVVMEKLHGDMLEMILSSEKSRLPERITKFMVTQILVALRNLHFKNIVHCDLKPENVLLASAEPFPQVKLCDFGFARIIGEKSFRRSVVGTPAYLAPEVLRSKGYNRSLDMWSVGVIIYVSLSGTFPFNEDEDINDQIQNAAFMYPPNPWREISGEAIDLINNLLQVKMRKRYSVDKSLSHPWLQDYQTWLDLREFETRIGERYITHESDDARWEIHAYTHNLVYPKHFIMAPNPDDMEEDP

[3] = target: T2, Serine/threonine-protein kinase D3 (Homo sapiens); conditions: at 1 µM
[4] = target: T3, cGMP-dependent protein kinase 1 (Homo sapiens) (UniProt Q13976); conditions: at 0.1 µM
T3 sequence (whole entry): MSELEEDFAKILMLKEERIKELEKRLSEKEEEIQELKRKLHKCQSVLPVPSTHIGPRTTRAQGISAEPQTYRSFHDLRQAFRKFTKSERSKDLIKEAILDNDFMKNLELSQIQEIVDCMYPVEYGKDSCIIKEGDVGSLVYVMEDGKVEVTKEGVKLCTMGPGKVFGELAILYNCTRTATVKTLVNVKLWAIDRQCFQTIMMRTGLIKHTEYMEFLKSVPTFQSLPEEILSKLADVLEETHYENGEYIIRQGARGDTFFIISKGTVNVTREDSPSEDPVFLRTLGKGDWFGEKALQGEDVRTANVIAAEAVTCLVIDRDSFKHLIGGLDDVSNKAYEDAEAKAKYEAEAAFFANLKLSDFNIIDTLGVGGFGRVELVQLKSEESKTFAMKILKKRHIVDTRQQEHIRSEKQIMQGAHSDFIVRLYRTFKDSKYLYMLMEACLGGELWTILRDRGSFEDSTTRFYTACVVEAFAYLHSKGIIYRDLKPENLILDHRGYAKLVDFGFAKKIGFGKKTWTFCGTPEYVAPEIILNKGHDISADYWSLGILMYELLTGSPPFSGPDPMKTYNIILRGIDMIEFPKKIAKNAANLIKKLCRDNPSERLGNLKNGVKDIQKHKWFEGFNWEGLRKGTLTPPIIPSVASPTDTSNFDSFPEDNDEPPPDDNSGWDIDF

[5] = target: T3, cGMP-dependent protein kinase 1 (Homo sapiens); conditions: at 1 µM
[6] = target: T4, cGMP-dependent protein kinase 2 (Homo sapiens) (UniProt Q13237); conditions: at 0.1 µM
T4 sequence (whole entry): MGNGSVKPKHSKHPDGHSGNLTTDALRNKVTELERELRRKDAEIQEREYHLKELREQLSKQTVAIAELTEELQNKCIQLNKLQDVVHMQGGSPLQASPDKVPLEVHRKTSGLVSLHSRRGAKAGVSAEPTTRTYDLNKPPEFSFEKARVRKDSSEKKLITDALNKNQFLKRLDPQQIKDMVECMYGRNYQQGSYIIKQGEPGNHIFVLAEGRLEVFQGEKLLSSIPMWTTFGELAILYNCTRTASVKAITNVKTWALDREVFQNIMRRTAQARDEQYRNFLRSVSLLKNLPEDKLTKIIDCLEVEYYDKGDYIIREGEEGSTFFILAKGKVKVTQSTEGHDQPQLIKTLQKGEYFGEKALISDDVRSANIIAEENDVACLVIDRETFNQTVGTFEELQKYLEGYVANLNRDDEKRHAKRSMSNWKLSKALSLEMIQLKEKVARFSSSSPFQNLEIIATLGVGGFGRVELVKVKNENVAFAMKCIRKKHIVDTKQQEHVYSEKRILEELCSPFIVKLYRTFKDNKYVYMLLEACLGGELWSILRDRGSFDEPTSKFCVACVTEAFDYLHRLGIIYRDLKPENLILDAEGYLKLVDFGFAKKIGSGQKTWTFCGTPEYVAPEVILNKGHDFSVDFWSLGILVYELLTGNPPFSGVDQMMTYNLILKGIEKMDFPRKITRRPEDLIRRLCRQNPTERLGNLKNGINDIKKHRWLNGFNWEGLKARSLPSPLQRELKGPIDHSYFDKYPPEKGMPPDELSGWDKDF

[7] = target: T4, cGMP-dependent protein kinase 2 (Homo sapiens); conditions: at 1 µM
[8] = target: T5, cAMP-dependent protein kinase catalytic subunit PRKX (Homo sapiens) (UniProt P51817); conditions: at 0.1 µM
T5 sequence (whole entry): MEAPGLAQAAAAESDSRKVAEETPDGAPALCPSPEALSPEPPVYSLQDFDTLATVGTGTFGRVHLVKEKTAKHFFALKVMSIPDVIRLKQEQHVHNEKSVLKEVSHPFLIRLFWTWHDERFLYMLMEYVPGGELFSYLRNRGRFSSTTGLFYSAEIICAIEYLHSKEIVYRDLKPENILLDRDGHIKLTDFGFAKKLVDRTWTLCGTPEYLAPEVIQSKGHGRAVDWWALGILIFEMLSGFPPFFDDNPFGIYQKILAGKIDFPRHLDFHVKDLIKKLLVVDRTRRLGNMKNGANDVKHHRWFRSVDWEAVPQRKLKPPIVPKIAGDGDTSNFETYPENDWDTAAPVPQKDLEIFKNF

[9] = target: T5, cAMP-dependent protein kinase catalytic subunit PRKX (Homo sapiens); conditions: at 1 µM
[10] = target: Rho-associated protein kinase 1 (Homo sapiens) (UniProt Q13464); conditions: at 0.1 µM
Rho-associated protein kinase 1 (Homo sapiens), sequence (Q13464 2-1354 limits assumed): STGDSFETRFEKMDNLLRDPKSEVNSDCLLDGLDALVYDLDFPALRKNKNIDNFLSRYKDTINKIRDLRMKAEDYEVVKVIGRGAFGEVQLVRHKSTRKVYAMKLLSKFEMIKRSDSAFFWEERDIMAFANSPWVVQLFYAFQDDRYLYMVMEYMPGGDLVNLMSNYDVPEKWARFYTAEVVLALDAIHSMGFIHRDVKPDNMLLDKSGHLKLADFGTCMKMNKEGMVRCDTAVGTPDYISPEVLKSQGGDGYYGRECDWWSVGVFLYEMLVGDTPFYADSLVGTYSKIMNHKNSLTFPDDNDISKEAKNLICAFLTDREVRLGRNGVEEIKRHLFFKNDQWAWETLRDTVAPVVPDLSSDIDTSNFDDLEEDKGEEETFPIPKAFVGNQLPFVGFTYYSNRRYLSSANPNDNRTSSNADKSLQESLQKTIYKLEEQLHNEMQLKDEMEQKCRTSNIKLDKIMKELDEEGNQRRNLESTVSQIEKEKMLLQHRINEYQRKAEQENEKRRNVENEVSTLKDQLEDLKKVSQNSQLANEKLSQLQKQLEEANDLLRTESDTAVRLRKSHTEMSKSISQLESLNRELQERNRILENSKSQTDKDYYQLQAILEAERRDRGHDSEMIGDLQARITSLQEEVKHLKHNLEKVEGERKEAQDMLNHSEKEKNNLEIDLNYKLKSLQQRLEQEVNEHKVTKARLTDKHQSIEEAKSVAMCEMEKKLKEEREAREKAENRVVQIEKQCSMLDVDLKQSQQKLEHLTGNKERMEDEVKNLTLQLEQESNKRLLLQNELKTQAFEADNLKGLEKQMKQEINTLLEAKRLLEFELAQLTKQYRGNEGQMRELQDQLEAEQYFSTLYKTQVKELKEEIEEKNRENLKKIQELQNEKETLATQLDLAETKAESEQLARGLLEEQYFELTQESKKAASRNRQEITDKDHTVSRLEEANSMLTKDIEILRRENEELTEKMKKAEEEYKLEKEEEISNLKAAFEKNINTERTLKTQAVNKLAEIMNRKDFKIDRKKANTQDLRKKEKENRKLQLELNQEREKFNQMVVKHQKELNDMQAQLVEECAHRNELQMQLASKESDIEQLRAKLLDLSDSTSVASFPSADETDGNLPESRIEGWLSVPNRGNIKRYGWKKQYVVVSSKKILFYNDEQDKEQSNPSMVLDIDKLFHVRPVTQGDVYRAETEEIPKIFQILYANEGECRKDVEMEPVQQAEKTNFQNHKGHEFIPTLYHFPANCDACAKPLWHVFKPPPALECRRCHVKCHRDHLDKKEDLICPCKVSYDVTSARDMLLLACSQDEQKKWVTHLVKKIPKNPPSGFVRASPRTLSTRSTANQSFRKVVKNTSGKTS

[11] = target: Rho-associated protein kinase 1 (Homo sapiens) (UniProt Q13464); conditions: at 1 µM
[12] = target: Rho-associated protein kinase 2 (Homo sapiens) (UniProt O75116); conditions: at 0.1 µM
Rho-associated protein kinase 2 (Homo sapiens), sequence (O75116 whole entry, looked up): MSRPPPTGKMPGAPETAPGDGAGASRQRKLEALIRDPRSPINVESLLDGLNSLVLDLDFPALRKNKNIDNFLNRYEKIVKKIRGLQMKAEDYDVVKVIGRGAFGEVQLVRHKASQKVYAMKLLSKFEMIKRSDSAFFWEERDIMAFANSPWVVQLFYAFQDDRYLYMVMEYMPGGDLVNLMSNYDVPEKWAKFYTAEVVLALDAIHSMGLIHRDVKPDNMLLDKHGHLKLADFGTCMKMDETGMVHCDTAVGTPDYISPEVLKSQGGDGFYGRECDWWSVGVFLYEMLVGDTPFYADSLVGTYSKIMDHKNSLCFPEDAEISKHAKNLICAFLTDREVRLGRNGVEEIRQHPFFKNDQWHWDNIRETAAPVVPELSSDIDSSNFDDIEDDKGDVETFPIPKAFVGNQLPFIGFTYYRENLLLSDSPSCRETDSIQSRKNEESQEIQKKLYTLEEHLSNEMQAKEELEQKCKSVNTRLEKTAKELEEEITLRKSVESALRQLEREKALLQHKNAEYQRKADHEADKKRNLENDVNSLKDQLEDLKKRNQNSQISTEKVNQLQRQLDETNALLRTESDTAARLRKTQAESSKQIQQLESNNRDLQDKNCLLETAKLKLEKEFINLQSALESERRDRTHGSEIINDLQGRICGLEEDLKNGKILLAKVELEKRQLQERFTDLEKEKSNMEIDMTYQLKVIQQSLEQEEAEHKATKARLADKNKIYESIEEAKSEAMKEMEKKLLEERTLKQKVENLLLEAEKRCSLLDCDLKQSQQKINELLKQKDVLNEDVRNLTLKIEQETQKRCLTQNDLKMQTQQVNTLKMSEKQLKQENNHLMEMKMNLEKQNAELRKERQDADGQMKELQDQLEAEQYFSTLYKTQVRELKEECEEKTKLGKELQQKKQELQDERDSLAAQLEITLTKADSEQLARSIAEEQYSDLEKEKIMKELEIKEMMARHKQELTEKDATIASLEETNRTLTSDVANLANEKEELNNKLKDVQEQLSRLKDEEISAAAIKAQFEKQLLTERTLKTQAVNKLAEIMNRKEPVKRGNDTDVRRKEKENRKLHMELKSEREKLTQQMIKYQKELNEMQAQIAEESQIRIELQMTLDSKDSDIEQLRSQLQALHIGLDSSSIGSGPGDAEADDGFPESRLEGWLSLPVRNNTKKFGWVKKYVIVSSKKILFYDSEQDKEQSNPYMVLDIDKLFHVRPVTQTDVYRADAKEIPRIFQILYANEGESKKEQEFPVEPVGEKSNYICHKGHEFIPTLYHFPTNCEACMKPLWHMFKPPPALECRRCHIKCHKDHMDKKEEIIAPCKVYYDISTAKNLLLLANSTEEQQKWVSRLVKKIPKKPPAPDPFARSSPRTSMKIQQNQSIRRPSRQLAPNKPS

[13] = target: Rho-associated protein kinase 2 (Homo sapiens) (UniProt O75116); conditions: at 1 µM
[14] = target: Ribosomal protein S6 kinase alpha-1 (Homo sapiens) (UniProt Q15418); conditions: at 0.1 µM
[15] = target: Ribosomal protein S6 kinase alpha-1 (Homo sapiens) (UniProt Q15418); conditions: at 1 µM
[16] = target: Ribosomal protein S6 kinase alpha-3 (Homo sapiens) (UniProt P51812); conditions: at 0.1 µM
Ribosomal protein S6 kinase alpha-3 (Homo sapiens), sequence (P51812 whole entry): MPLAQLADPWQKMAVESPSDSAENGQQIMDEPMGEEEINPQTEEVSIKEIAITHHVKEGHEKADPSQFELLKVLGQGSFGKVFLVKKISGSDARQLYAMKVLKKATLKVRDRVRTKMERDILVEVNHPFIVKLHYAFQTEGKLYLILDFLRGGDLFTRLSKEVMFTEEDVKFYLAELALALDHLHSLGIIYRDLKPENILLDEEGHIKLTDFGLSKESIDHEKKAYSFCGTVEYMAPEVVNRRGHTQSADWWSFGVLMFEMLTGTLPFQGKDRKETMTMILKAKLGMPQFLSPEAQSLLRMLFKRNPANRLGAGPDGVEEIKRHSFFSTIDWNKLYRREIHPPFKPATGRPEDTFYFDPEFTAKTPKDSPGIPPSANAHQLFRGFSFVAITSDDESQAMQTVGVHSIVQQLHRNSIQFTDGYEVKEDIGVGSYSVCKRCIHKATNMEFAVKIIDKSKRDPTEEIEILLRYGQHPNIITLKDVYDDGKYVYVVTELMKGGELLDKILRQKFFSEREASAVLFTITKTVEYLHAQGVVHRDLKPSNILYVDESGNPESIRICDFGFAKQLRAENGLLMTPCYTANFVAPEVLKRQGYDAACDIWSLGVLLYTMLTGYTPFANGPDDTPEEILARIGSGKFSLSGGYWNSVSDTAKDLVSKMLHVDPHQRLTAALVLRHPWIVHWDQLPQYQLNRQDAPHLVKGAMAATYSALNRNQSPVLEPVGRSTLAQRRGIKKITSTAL

[17] = target: Ribosomal protein S6 kinase alpha-3 (Homo sapiens) (UniProt P51812); conditions: at 1 µM
[18] = target: Ribosomal protein S6 kinase alpha-2 (Homo sapiens) (UniProt Q15349); conditions: at 0.1 µM
Ribosomal protein S6 kinase alpha-2 (Homo sapiens), sequence (Q15349 whole entry): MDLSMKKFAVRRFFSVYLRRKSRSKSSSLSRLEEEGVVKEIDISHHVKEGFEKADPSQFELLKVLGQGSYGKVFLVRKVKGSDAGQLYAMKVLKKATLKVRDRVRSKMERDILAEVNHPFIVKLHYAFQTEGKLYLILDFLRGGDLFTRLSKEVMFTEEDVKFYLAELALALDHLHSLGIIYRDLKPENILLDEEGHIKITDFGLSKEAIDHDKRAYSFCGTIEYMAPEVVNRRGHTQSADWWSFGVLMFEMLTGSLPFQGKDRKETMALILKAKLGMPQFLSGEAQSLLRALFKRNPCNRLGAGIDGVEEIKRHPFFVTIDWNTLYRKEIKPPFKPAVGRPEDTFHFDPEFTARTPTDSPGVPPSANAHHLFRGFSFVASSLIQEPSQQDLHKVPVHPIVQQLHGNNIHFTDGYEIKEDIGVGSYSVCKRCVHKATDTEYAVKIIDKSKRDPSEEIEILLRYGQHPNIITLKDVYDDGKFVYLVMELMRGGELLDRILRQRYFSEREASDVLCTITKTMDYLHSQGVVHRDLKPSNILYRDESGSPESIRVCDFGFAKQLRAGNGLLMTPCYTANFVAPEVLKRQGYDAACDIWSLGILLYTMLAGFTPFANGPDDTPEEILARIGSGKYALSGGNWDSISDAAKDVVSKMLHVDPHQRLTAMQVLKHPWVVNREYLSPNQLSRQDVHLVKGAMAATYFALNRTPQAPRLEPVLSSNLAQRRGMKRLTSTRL

[19] = target: Ribosomal protein S6 kinase alpha-2 (Homo sapiens) (UniProt Q15349); conditions: at 1 µM
[20] = target: Ribosomal protein S6 kinase alpha-6 (Homo sapiens) (UniProt Q9UK32); conditions: at 0.1 µM;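 note: reported value is the mean inhibition of RSK4, from the GSK PKIS kinase inhibitor screen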
Ribosomal protein S6 kinase alpha-6 (Homo sapiens), sequence (Q9UK32 whole entry): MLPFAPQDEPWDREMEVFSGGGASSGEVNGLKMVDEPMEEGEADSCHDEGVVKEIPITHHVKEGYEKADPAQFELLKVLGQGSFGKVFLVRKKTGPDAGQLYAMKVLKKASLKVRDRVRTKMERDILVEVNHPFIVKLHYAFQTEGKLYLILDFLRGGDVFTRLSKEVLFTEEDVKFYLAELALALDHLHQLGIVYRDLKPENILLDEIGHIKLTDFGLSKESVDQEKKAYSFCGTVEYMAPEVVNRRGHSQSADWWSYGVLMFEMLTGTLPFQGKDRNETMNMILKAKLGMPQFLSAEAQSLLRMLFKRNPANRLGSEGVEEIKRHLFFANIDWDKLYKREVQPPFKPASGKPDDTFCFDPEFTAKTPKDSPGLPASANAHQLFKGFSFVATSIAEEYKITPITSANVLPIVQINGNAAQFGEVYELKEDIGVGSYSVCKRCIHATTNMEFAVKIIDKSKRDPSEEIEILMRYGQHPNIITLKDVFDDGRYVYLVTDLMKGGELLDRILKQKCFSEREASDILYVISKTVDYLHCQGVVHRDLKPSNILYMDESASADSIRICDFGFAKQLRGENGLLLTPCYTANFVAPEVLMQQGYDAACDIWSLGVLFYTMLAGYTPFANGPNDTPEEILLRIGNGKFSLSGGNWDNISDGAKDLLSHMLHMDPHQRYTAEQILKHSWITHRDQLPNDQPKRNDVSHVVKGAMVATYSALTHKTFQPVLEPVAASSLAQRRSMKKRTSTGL

Compound	inhibition [1]	inhibition [2]	inhibition [3]	inhibition [4]	inhibition [5]	inhibition [6]	inhibition [7]	inhibition [8]	inhibition [9]	inhibition [10]	inhibition [11]	inhibition [12]	inhibition [13]	inhibition [14]	inhibition [15]	inhibition [16]	inhibition [17]	inhibition [18]	inhibition [19]	inhibition [20]
Cc1cccc2c1NC(=O)/C2=N\Nc1ccc(S(N)(=O)=O)cc1	3.1%	3.5%	3.85%	0.72%	2.94%	3.15%	3.38%	1.15%	2.2%	1.31%	2.1%	3.93%	1.59%	1.09%	1.6%	0.33%	1.26%	1.69%	2.49%	1.43%
COc1ccc2[nH]c3c4[nH]c5ccc(OC)cc5c4c4c(c3c2c1)C(=O)NC4=O	45.9%	5.31%	14.4%	6.13%	35%	69.5%	72.5%	9.07%	46%	1.15%	7.02%	6.62%	16.6%	53.9%	82%	44.9%	80.1%	73.5%	92.4%	58.2%
Fc1cccc(COc2ccc(Nc3ncnc4sc(-c5ccco5)cc34)cc2Cl)c1	2.52%	5.28%	4.41%	2.93%	1.81%	1.59%	-0.65%	2.01%	2.86%	2.54%	2.72%	3.35%	4.12%	2.09%	2.91%	1.55%	3.12%	2.51%	2.48%	1.33%
[O-][S+]1CCN(Cc2ccc(-c3ccc4ncnc(Nc5ccc(OCc6cccc(F)c6)c(Cl)c5)c4c3)o2)CC1	6.63%	4.66%	6.53%	3.87%	3.85%	3.53%	5.63%	2.88%	2.98%	2.1%	4.37%	2.9%	5.33%	2.31%	3.99%	0.59%	0.78%	3.09%	3.37%	1.65%
COC(=O)c1sc(-n2cnc3cc(OC)c(OC)cc32)cc1OCc1ccccc1C(F)(F)F	5.96%	4.17%	5.73%	2.01%	4.24%	1.58%	3.35%	-0.14%	0.19%	0.1%	1.93%	1.69%	1.32%	0.68%	1.38%	0.27%	1.3%	1.77%	4.5%	1.2%
CC(C)(CO)CNC(=O)c1ccc2c(c1)/C(=N/Nc1ccc(S(N)(=O)=O)cc1)C(=O)N2	11.8%	0.07%	9.82%	0.66%	11.8%	2.6%	22%	0.91%	3.07%	0.33%	5.01%	0.95%	10.3%	0.63%	3.49%	0.73%	4.41%	0.48%	6.29%	1.62%
CCNC(=O)O[C@H]1CN[C@H](C#Cc2cc3ncnc(Nc4ccc(OCc5cccc(F)c5)c(Cl)c4)c3s2)C1	3.71%	2.4%	3.78%	2.33%	3.36%	-0.03%	2.81%	-0.14%	-0.33%	0.96%	1.95%	2.86%	0.32%	1.32%	0.05%	-0.04%	-1.01%	1.63%	0.86%	1.4%
COc1ccc2c(-c3ccnc(Nc4cccc(OC(F)(F)F)c4)n3)cnn2n1	5.35%	3.53%	5.76%	2.98%	14.2%	1.96%	7.99%	2.02%	3.71%	1.01%	2.92%	3.74%	8.15%	2.26%	3.67%	1.3%	1.1%	1.43%	2.43%	1.53%
c1cc(-c2cnn3nc(N4CCOCC4)ccc23)nc(NC2CC2)n1	52.4%	5.91%	49.9%	2.98%	6.68%	2.25%	11.9%	1.09%	-0.73%	1.67%	5.25%	2.62%	10.7%	2.23%	8.38%	0.87%	6.33%	1.86%	5.06%	0.29%
COc1cc2c(cc1Nc1nc(Nc3ccsc3C(N)=O)c3cc[nH]c3n1)N(C(=O)CN(C)C)CCC2(C)C	75.7%	19.8%	75.7%	3.61%	8.75%	4.41%	9.54%	2.19%	6.05%	25%	66.5%	29.2%	72.1%	23.2%	66%	17.2%	50.7%	8.55%	34.4%	11.5%
CCn1c(-c2nonc2N)nc2ccccc21	4.37%	2.15%	3.93%	6.5%	30.9%	26.9%	70.6%	3.21%	5.67%	6.65%	36.6%	9.34%	42.6%	18%	58.3%	7.22%	36.2%	19.1%	68.5%	1.71%
CC1=C(C(=O)Nc2cc(Cl)c3[nH]ncc3c2)C(c2ccc(C(F)(F)F)cc2)CC(=O)N1 (stereo not given)	7.46%	4.09%	7.2%	27.6%	67.9%	16.9%	59.7%	44.8%	79.7%	70.7%	84%	72.3%	85.8%	27.8%	68.7%	22.3%	65.5%	13.1%	53.4%	7.7%
COc1ccc(-c2cc(-c3c[nH]nc3-c3ccccn3)ccn2)cc1	44.8%	7.96%	27.2%	1.9%	5.45%	3.27%	4.61%	2.8%	6.17%	1.04%	4.3%	4.88%	7.92%	2.73%	6.34%	1.84%	4.06%	2.82%	4.07%	1.53%
